Source: PubChem BioAssay (The Scripps Research Institute Molecular Screening Center)
GPR151 ag: activates the human receptor GPR151; Q8TDV0; PathHunter beta-arrestin GPR151 cells, luminescence; activation, % at 11.2 µM; 650,000 compounds, 1% hits; AID 1508602; in the data active means activation above about 4.9%;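 further: 0% = median of compound wells and 100% = cells with positive control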
MITF inh: human MITF inhibition, primary screen; O75030; AlphaScreen MITF homodimerization, bead proximity signal; inhibition, % at 2.6 µM; 650,000 compounds, 0.91% hits; in the data active means inhibition above about 50%;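 further: 0% = vehicle wells with protein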
TEAD-YAP block: TEAD-YAP interaction inhibition | HEK-TIYL cells, TEAD-Gal4/YAP UAS-luciferase luminescence | inhibition, % at 9.12 µM | 640,000 compounds, 1.4% hits | AID 1259422; in the data active means inhibition above about 32%;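 further: 0% = median of test compound wells and 100% = reference inhibitor wells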
FBW7 activator: activators of human E3 ligase FBW7; Q969H0; AlphaScreen FBW7–phospho-cyclin E peptide binding, activator screen; normalized activity (activation), % at 26.1 µM; 650,000 compounds, 0.13% hits; in the data active means normalized activity above about 1.9%;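 further: purified mutant Fbw7 with reduced substrate affinity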
Target sequence (Q969H0 whole entry, looked up): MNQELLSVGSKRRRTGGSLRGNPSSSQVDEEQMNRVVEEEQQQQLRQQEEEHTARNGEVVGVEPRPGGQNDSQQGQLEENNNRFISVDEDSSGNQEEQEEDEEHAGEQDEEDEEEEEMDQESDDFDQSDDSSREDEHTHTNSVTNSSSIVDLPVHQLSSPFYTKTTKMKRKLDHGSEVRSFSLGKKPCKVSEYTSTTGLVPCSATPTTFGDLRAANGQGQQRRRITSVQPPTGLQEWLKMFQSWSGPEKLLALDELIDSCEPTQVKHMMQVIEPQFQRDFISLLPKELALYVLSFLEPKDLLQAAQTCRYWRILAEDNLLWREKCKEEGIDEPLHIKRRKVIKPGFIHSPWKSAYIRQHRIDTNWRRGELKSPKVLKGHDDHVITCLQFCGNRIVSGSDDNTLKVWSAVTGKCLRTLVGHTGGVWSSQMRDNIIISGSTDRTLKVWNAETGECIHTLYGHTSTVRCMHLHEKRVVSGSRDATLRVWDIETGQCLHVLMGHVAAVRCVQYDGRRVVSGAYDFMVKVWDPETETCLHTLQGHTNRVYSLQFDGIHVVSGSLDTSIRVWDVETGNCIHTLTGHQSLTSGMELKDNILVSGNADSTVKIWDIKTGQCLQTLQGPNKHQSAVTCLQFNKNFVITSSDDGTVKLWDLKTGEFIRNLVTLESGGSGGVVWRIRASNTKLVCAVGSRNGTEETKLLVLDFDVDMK
GPR151 conf act: human GPR151 activation, confirmation screen; shares compounds with GPR151 ag; GPR151 PathHunter beta-arrestin cells, luminescence, 90 min; % of EA-reagent control over plate median; activation, % at 11.2 µM; 6,700 tested, under 10 active;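 active means mean percent activation across replicates above the confirmation screen cutoff of 4.91%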
GPR119 counter: GPR119 activation, counter-screen for GPR151 activators | 6,700 compounds, 0.3% hits | AID 1508611 | shares compounds with GPR151 ag | GPR119 PathHunter beta-arrestin cells, luminescence, 90 min; 0 = compound-well median, 100 = enzyme-acceptor control | activation, % at 11.2 µM;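 active means mean percent activation in the counterscreen above 29.09%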;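 further: counterscreen on off-target GPR119 to flag nonselective hits from the GPR151 activator screen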
* hit, by the source's call; . = no result given; ! = repeats disagree. Most compounds without a hit are left out; they make up all but 3.5% or so of the library.

SMILES	GPR151 ag	MITF inh	TEAD-YAP block	FBW7 activator	GPR151 conf act	GPR119 counter
CCOC(=O)CN1C(=O)Nc2ccc(Br)cc2C1c1ccccc1 (stereo not given)	1	14	7	1	.	.
O=C(Nc1ccncc1)c1cc(-c2ccncc2)nc2ccccc12	5.2*	-5	-15	0	3	15
Cc1ccc(S(=O)(=O)NCC(=O)OCc2ccc(F)cc2)cc1	-2	7	3	0	.	.
CCC(C(=O)OC)n1cnc2scc(-c3cccc([N+](=O)[O-])c3)c2c1=O (stereo not given)	15*	1	-11	0	1	8
CCCC(C)NS(=O)(=O)c1ccc(OC)cc1 (stereo not given)	0	8	-12	0	.	.
CC(=O)c1cccc(NC(=O)COc2c(C)cccc2C)c1	5.2*	-14	-7	0	0	-12
O=C(COC(=O)c1ccc(OC(F)F)cc1)Nc1cccnc1Cl	12*	12	-3	0	-1	5
CC1(C2CCN(Cc3nc(-c4ccccc4)cs3)CC2)NC(=O)NC1=O (stereo not given)	5.6*	9	-6	0	0	-2
O=C(CSc1nc2ccsc2c(=O)n1Cc1ccccc1)NCCC1=CCCCC1	8.7*	5	-7	0	1	4
O=C(Nc1ccccc1Br)/C(=C/c1cccc([N+](=O)[O-])c1)NC(=O)c1ccccc1F	-1	-4	3	0	.	.
Cc1ccc(-c2nn(CC(=O)NCc3ccccc3)c(=O)c3ccccc23)cc1	5.1*	24	-1	0	0	15
Cc1oc(C(=O)O)cc1CSCc1ccoc1C(=O)O	6.1*	3	0	0	1	-2
O=C(Nc1ccc2[nH]ncc2c1)[C@H]1CCN(C(=O)[C@@H](O)CSc2ccc(Br)cc2)C1	5.7*	1	-4	0	-1	10
Cc1cc(NS(=O)(=O)c2ccc3c(c2)OCCN3C)ccc1Br	9.0*	4	5	0	0	-8
COc1ccc(CN2CCN(Cc3ccc(F)cc3)CC2)cc1OC	1	26	-3	0	.	.
CCC1CCc2c(sc3nc(SCC(=O)Nc4c(C)cccc4C)n(-c4ccccc4)c(=O)c23)C1 (stereo not given)	8.1*	27	1	0	0	-4
Nc1ncnc(N2CCCc3ccccc32)c1[N+](=O)[O-]	0	3	7	0	.	.
COc1ccc(CN2CCC(CO)(Cc3ccccc3)CC2)cc1Cn1cccn1	9.4*	6	6	0	-1	-6
COc1ccc(C2CC(=O)C3=C(C2)NC(C)=C(C(=O)OC2CCCCC2)C3c2ccc([N+](=O)[O-])cc2)cc1OC (stereo not given)	1	14	7	0	.	.
CCOc1cc(C2Nc3ccccc3NC3=C2C(=O)CC(c2ccc(OC)cc2)C3)cc(Cl)c1O (stereo not given)	4.9*	1	-15	0	1	14
Cc1cccc(NC(=O)CCC2CCN(C(=O)c3cc(C)nc(C)n3)CC2)c1	5.2*	8	4	0	1	14
O=C(NC1CCOCC1)c1cc(COc2ccc(F)cc2F)on1	1	4	-4	0	.	.
COc1ccc(C2CC(=O)C3=C(C2)NC(C)=C(C(=O)OC2CCCC2)C3c2cccc(Cl)c2)cc1OC (stereo not given)	2	-8	30	0	.	.
COc1ccc(/C=N/NC(=O)CNc2ccc(Cl)cc2C)c(OC)c1	0	1	0	0	.	.
O=C(CCn1c(=S)[nH]c2cc3c(cc2c1=O)OCO3)NCc1ccccn1	1	-14	2	0	.	.
SMILES	GPR151 ag	MITF inh	TEAD-YAP block	FBW7 activator	GPR151 conf act	GPR119 counter
Fc1cncc(-c2ccnc(Nc3ccc(-c4cnn(CCN5CCOCC5)c4)cc3)n2)c1	2	10	-4	0	.	.
Cn1c(N/N=C\c2cccc(O)c2)cc(=O)n(C)c1=O	3	4	9	0	.	.
COc1cc2c(cc1OC)CN(Cc1cccc([N+](=O)[O-])c1)CC2	8.0*	12	-2	0	1	13
O=C(NCc1cccnc1)C1CCN(c2ccc(NC3CCN(Cc4ccccc4)CC3)nn2)CC1	0	-9	12	0	.	.
COc1ccccc1C(=O)N/N=C(\C)CC(=O)Nc1ccccc1Br	7.6*	-1	-41	0	0	9
COc1ccc(CCNC(=O)c2csc(Nc3ccc(-n4ccnc4)cc3)n2)cc1	6.0*	3	58*	0	0	30*
Cc1cc(/C=N\Nc2ccc([N+](=O)[O-])cn2)c(C)n1-c1ccccc1F	0	-11	-57	0	.	.
COc1ccc(CCNC(CC(=O)Nc2ccc(Oc3ccccc3)cc2)C(=O)O)cc1 (stereo not given)	-1	2	-4	1	.	.
CN(C)CCNCc1ccc(OCC(O)CN(C)Cc2ccccc2)cc1 (stereo not given)	0	-12	3	0	.	.
CC(C)(C)n1nnnc1C(c1ccccn1)N1CCN(Cc2ccccc2Cl)CC1 (stereo not given)	-1	21	-6	1	.	.
O=C(N/N=C/c1cc([N+](=O)[O-])ccc1O)C12CC3CC(CC(C3)C1)C2	5.1*	0	4	0	0	7
Cc1ccc(S(=O)(=O)/N=C(\CN2CCCCC2)N2CCCCC2)cc1	5.4*	5	2	0	0	-6
O=C1OC(c2ccc(F)cc2)=N/C1=C\c1ccc(-c2ccc(I)cc2)o1	6.0*	-1	-1	0	0	-1
Cc1cc(=O)[nH]c(N/N=C/c2cccc(OCc3ccccc3)c2)n1	1	2	-3	0	.	.
CCC(=O)Nc1sc2c(c1C(N)=O)CCC2	-1	-9	7	0	.	.
O=C(Cc1ccc(Cl)cc1)Nc1ncc([N+](=O)[O-])s1	-5	13	-36	0	.	.
Cc1ccc(Oc2nc3c(C)cccn3c(=O)c2/C=C(\C#N)C(=O)N2CCOCC2)c(C)c1	4	-2	17	0	.	.
Nc1ccc2sc(-c3ccccc3O)nc2c1	0	-1	-75	1	.	.
Cc1cccc(N(C)C(=O)Cc2c(C(=O)O)n(C)c3ccccc23)c1	1	-9	-7	0	.	.
Cc1ccc(-n2ncc3c(SCC(=O)Nc4ccc(C(N)=O)cc4)ncnc32)c(C)c1	5.3*	3	8	0	1	0
Cc1c(C(=O)OCCOC(C)C)[nH]c2c1C(=O)CC(C)(C)C2	1	-4	-6	0	.	.
O=C(CN1C(=O)c2ccccc2C1=O)NCCCc1ccccc1	0	2	1	0	.	.
CCOC(=O)C1=C(C)N=c2s/c(=C\c3ccc(-c4ccccc4C(=O)O)o3)c(=O)n2C1c1ccccc1OC (stereo not given)	5.7*	12	10	0	2	5
